# Starred links: 1 amine or outer side, 2 acyl side, 3 side chain; linkers in the order of their positions; H or OH if unused. Positions of bridges follow the written chain, without caps; N, C: chain ends. Non-standard residues stand in square brackets, D forms with d. Residues, ends and D or L forms follow the SMILES beside them. *: point of attachment. X2 = NC1=C[C@@H](O)C[C@H]([C@H](N[*:1])C(=O)[*:2])N1; ΔAla(3-NHCONH2) = NC(=O)NC=C(N)C(=O)O; β3hOrn = NCCC[C@H](N)CC(=O)*; Dap = NC[C@H](N)C(=O)O
# Test: qHTS profiling of the MIPE4 collection as inhibitors of Plasmodium falciparum (DD2) proliferation (Rep 2) (AID 743346)
# Conditions: P. falciparum Dd2 in erythrocytes, SYBR Green DNA, 72 h; at 28.5 µM
# Method in brief: (§1)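 Parasite DNA was quantified by SYBR Green I fluorescence (ex 485, em 535 nm) after overnight lysis in saponin/Triton buffer at room temperature. Cultures at 0.3% parasitemia and 2.5% hematocrit were first exposed to compound for 72 h at 37 C; signals were normalised to artemisinin (0.29 uM) and vehicle wells.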
row,SMILES,"parasite growth, % of control (lower = inhibition) [%]"
1,C[C@H]1C[C@H]2C3CCC4=CC(=O)C=C[C@@]4(C)[C@@]3(Cl)[C@@H](O)CC2(C)[C@@]1(OC(=O)c1ccco1)C(=O)CCl (some centres undefined),16.7
2,CN(C)CCC=C1c2ccccc2COc2ccccc21,55.1
3,CO[C@H]1C=CO[C@@]2(C)Oc3c(C)c(O)c4c(O)c(c(C=NN5CCN(C)CC5)c(O)c4c3C2=O)NC(=O)C(C)=CC=CC(C)[C@H](O)[C@@H](C)[C@@H](O)[C@@H](C)[C@@H](OC(C)=O)[C@H]1C (some centres undefined),8.95
4,CCOc1ccc(F)cc1C1(O)C(N)=Nc2ccc(Cl)cc21 (centres undefined),8.34
5,COC1=C2C[C@H](C)C[C@H](OC)[C@@H](O)[C@@H](C)C=C(C)[C@H](OC(N)=O)[C@@H](OC)C=CC=C(C)C(=O)NC(=CC1=O)C2=O,6.42
6,CCN(CC)CCOc1ccc2c(=O)c3ccc(Cl)cc3n(CCN(CC)CC)c2c1,27.8
7,CCCC[C@@H]1C[C@@H](C(=O)NC([C@H](C)Cl)[C@H]2O[C@H](S)[C@H](O)[C@@H](O)[C@@H]2O)N(C)C1 (some centres undefined),28
8,NCCC[C@H](N)CC(=O)N[C@H]1CNC(=O)[C@H]([C@H]2C[C@H](O)C=C(N)N2)NC(=O)C(=CNC(N)=O)NC(=O)[C@H](CO)NC(=O)[C@H](CO)NC1=O (β3hOrn-[Dap]SS[ΔAla(3-NHCONH2)][X2]; lactam 1-C),133
9,Cc1nc2c(C#N)cccc2n1-c1ccc(C(=O)NC2CC2)s1,10.3
10,O=CN(O)CCCP(=O)(O)O,17.4
11,C[C@H]1Cc2c([nH]c3cc(Cl)c(F)cc23)[C@@]2(N1)C(=O)Nc1ccc(Cl)cc12,33.6
12,CN([C@@H](Cc1ccc(O[S+](=O)([O-])c2cccc3cnccc23)cc1)C(=O)N1CCN(C(=O)OCc2ccccc2)CC1)[S+](=O)([O-])c1cccc2cnccc12,26.8

# Test: qHTS profiling of the MIPE4 collection as inhibitors of Plasmodium falciparum (HB3) proliferation (AID 743347);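 note: plate controls were DMSO vehicle wells for no effect and artemisinin wells for full effect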
# Conditions: P. falciparum HB3 in erythrocytes, SYBR Green DNA, 72 h; at 28.5 µM
# Method in brief: as §1
row,SMILES,"growth, % of control [%]"
1,C[C@H]1C[C@H]2C3CCC4=CC(=O)C=C[C@@]4(C)[C@@]3(Cl)[C@@H](O)CC2(C)[C@@]1(OC(=O)c1ccco1)C(=O)CCl (some centres undefined),5.44
2,CN(C)CCC=C1c2ccccc2COc2ccccc21,96.7
3,CO[C@H]1C=CO[C@@]2(C)Oc3c(C)c(O)c4c(O)c(c(C=NN5CCN(C)CC5)c(O)c4c3C2=O)NC(=O)C(C)=CC=CC(C)[C@H](O)[C@@H](C)[C@@H](O)[C@@H](C)[C@@H](OC(C)=O)[C@H]1C (some centres undefined),6.73
4,CCOc1ccc(F)cc1C1(O)C(N)=Nc2ccc(Cl)cc21 (centres undefined),5.81
5,COC1=C2C[C@H](C)C[C@H](OC)[C@@H](O)[C@@H](C)C=C(C)[C@H](OC(N)=O)[C@@H](OC)C=CC=C(C)C(=O)NC(=CC1=O)C2=O,2.93
6,CCN(CC)CCOc1ccc2c(=O)c3ccc(Cl)cc3n(CCN(CC)CC)c2c1,5.14
7,CCCC[C@@H]1C[C@@H](C(=O)NC([C@H](C)Cl)[C@H]2O[C@H](S)[C@H](O)[C@@H](O)[C@@H]2O)N(C)C1 (some centres undefined),52.4
8,NCCC[C@H](N)CC(=O)N[C@H]1CNC(=O)[C@H]([C@H]2C[C@H](O)C=C(N)N2)NC(=O)C(=CNC(N)=O)NC(=O)[C@H](CO)NC(=O)[C@H](CO)NC1=O (β3hOrn-[Dap]SS[ΔAla(3-NHCONH2)][X2]; lactam 1-C),100
9,Cc1nc2c(C#N)cccc2n1-c1ccc(C(=O)NC2CC2)s1,4.26
10,O=CN(O)CCCP(=O)(O)O,9.42
11,C[C@H]1Cc2c([nH]c3cc(Cl)c(F)cc23)[C@@]2(N1)C(=O)Nc1ccc(Cl)cc12,7.99
12,CN([C@@H](Cc1ccc(O[S+](=O)([O-])c2cccc3cnccc23)cc1)C(=O)N1CCN(C(=O)OCc2ccccc2)CC1)[S+](=O)([O-])c1cccc2cnccc12,8.42
